A selection: hits, their analogues and other compounds. The true share with any hit is near 3.6%.
IMPase Li cell: membrane-permeable IMPase blocker, potentiated with lithium; hit rate 0.35% among 210,000; Potency, µM (highest dose often 59.4 µM), hits mostly inhibitors; AID 1457; CHO-M1 cells, IP1 TR-FRET (IP-One), carbachol + lithium;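 further: IP1 builds up when IMPase is blocked and the TR-FRET signal falls; nearly all actives have a fitted effect of over 50% in size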
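CHO-M1, 2000 cells/well, 16–30 h culture; cpd + low Li+, 30 min 37C; lysis with d2-IP1/Eu-anti-IP1 Ab, 10 min RT; TR-FRET 665/620 ratio and 620 channel; AC50 via Hill.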
Sfp inh: inhibitors of Bacillus subtilis Sfp phosphopantetheinyl transferase | AID 1490 | Q9F4F7 | hit rate 3.5% among 310,000 | Potency, µM, hits mostly inhibitors | Biochemical Sfp PPTase activity, qHTS;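 further: the enzyme is Sfp with the accession as filed and its product quenches rhodamine fluorescence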
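Fluorescence-quenching assay with 15 nM Sfp, 5 uM rhodamine-CoA and 12.5 uM BHQ-2-labelled ybbR peptide in pH 7.6 Hepes/MgCl2 buffer. Enzyme was pre-incubated with compound for 15 min at room temperature. Rate was taken from the 30-min fluorescence change (525/598 nm).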
JMJD2E inh: JMJD2E (human) inhibition; Potency, µM (highest dose often 57.1 µM), usual class: inhibitors; AID 2147; hit rate 1.6% among 230,000; JMJD2E catalytic domain, FDH-coupled NADH fluorescence (FDH is formaldehyde dehydrogenase); further: nearly all actives have a fitted effect of over 50% in size
NPSR antag: neuropeptide S receptor (human) antagonism, cAMP | Q6W5P4 | CHO-NPSR cells, cAMP TR-FRET, antagonist mode | Potency, µM (series often up to 38.3 µM), hits mostly inhibitors | hit rate 1% among 220,000; further: nearly all actives have a fitted effect of over 50% in size
Target sequence (Q6W5P4 whole entry, looked up): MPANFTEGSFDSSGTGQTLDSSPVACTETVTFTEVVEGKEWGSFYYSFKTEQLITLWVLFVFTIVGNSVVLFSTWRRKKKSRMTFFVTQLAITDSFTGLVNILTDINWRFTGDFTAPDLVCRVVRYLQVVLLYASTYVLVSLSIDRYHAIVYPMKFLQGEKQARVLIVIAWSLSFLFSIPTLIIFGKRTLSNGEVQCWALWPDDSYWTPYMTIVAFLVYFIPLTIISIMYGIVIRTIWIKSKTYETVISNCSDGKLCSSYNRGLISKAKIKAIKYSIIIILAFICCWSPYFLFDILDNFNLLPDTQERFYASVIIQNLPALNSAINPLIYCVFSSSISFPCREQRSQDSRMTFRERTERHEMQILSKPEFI
Epigenetic reg: regulators of epigenetic silencing causing reporter derepression in mouse cells; murine LDR cells, GFP reporter derepression, 30 h; Potency, µM (highest dose often 53.9 µM), actives largely listed as activators; hit rate 0.2% among 280,000; further: nearly all actives have a fitted effect of over 60% in size
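Murine LDR cells bearing a silenced CMV-driven GFP reporter were exposed to compound for 30 h at 37 C. After PBS washes, GFP-positive cells (20-120 um objects) counted by laser-scanning microplate cytometry.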
KAT2A inh: inhibitors of human GCN5L2 histone acetyltransferase | AID 504327 | GCN5L2 HAT assay, ThioGlo1 CoA-SH fluorescence | Q92830 | Potency, µM (highest dose often 58.9 µM), actives largely listed as inhibitors | hit rate 0.21% among 390,000
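Compounds, pin-transferred from DMSO stocks, meet 20nM GCN5L2 for 15 min before the reaction begins with H3(1-25) peptide (75uM) and acetyl-CoA (70uM). Thiol-reactive ThioGlo1 reports CoA release over 20 min at room temperature.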
A number is an active result; 0 = inactive; ? = inconclusive; - = no result given; [ ] = remark or other dose. Unless noted, the call rests on the fitted dose curve; in most records, active means well fitted curve in the direction sought with a large enough effect; inconclusive means small, poorly fitted or top-dose-only effect, or another doubt; inactive means no such curve, though single readings can be large; an effect the other way counts as inactive or inconclusive.

SMILES	IMPase Li cell	Sfp inh	JMJD2E inh	NPSR antag	Epigenetic reg	KAT2A inh
Cc1ccc(N(Cc2ccccc2)Cc2ccccc2)cc1	0	-	-	-	-	-
CCOC(=O)N1CCN([N+]([O-])=NOc2cc(O/N=[N+](\[O-])N(CC)CC)c([N+](=O)[O-])cc2[N+](=O)[O-])CC1	-	0	-	-	-	-
COc1ccc(-n2nnc3c(SC(C(C)=O)C(=O)N(C)C)ncnc32)cc1 (centres undefined)	-	18µM	-	-	-	0
COc1ccc(-c2nc(-c3ccccc3)c(NC(C)C)o2)cc1	0	0	0	-	0	-
Cc1ccc(C)c(NC(=S)NC(NC(=O)Cc2cccc3ccccc23)C(Cl)(Cl)Cl)c1 (centres undefined)	0	0	0	7.9µM	0	?
CNC(=O)COC(=O)c1cc(-c2ccco2)nc2ccccc12	-	28µM	?	0[7.67 µM]	0	0
O=C(Nc1cc(C(F)(F)F)ccc1N1CCOCC1)C1Cc2ccccc2CN1C(=O)c1ccco1 (centres undefined)	0	28.2µM	?	0	0	0
O=C1CCCC(O)=C1N=Nc1c(Cl)cc(C(F)(F)F)cc1Cl	-	?	25µM	0	0	0
O=C(/C=C/c1ccco1)NC(=S)Nc1nc(-c2ccc3ccccc3c2)cs1	0	0	?	1.3µM	0	0
CC(=O)Oc1ccc(/C=C/C(=O)CC2OC(Oc3cc(OC(C)=O)c4c(c3)O[C@@H](c3ccc(OC(C)=O)cc3)CC4=O)C(OC(C)=O)C(OC(C)=O)C2OC(C)=O)cc1 (some centres undefined)	0	0	0	-	0	-
COc1ccc(NS(=O)(=O)c2ccc3c(c2)Cc2ccccc2-3)cn1	0	71µM	0	?	0	0
COc1cccc(CNC(=O)Cc2ccc(NC(=O)N3CCCCc4ccccc43)cc2)c1OC	-	-	-	-	0	0
COc1cccc(-c2cc(C(F)(F)F)n3nc(-c4ccc(C)cc4)cc3n2)c1	-	-	-	-	0	0
COc1cc2c(cc1OC)C(c1ccc(-c3ccc(Cl)c(Cl)c3)o1)=NCC2	0	20µM	0	?	0	0[0.501 µM]
Cc1cccc(OCC(=O)NCC(=O)N/N=C/c2cc(Br)ccc2OCc2ccccc2)c1	0	0	0	0	0	0
CCN(CC)CCCNC(=O)c1ccc(Cc2nc3ccccc3[nH]2)cc1	-	-	-	-	0	-
CC(=O)Nc1ccc(SCC(CC(C)C)N2CCN(CCc3ccccc3)CCC2=O)cc1 (centres undefined)	-	0	-	-	-	-
C=CCN1c2ccccc2[C@]23C[C@@H](C(=O)OC)N(S(=O)(=O)CCCC)C2=NC(C(=O)OC)=C(C(=O)OC)[C@H]13	0	0	0[11.4 µM]	-	-	-
N[C@@H](Cn1ccc(=O)c(O)c1)C(=O)O	-	-	-	-	-	0
Cn1c(=O)c2c(nc(N/N=C/c3ccco3)n2C)n(C)c1=O	0	18µM	0	0	0	0
Cn1cnc(S(=O)(=O)N2CCCC(C(=O)Nc3cccc(C#N)c3)C2)c1 (centres undefined)	-	-	-	-	0	0
CCOc1ccc2nc(/N=C/c3c(C)[nH]n(-c4ccc(C)cc4)c3=O)sc2c1	0	0	0	0	0	0
COc1ccc(C(=O)Nc2ccc3c(c2)CCCN3S(=O)(=O)c2ccc(C)cc2)c(OC)c1	-	-	-	-	0	0
COCc1c(C(=O)N/N=C\c2ccccn2)nnn1-c1nonc1N	-	56µM	-	-	-	0
COCc1nc2ccccc2n1Cc1cccc(C)c1	0	0	0	0	0	0
SMILES	IMPase Li cell	Sfp inh	JMJD2E inh	NPSR antag	Epigenetic reg	KAT2A inh
C/C=C(/C)C(=O)Nc1cccc(C2=NOC3(C2)C[C@H](C(N)=O)N(C(=O)Cc2ccc([N+](=O)[O-])cc2)C3)c1 (some centres undefined)	-	0	0	0	0	0
N#Cc1ccc(CSc2nnc(NC(=O)c3ccc4ncsc4c3)s2)cc1	7.9µM	45µM	?	?	0	0
Cc1ccc(C)c(NS(=O)(=O)c2ccc3c(c2)n(C)c(=O)n3C)c1	-	-	-	-	0	0
CCOc1cc(C(=S)N2CCCC2)ccc1O	-	35.5µM	-	-	-	0
c1ccc(CCc2nc3ccccc3[nH]2)cc1	0	0	0	0	0	0
C[C@@H]1C(=O)O[C@H]2[C@H](O)[C@@]34[C@H]5CC(C(C)(C)C)[C@]36[C@H](OC(=O)[C@H]6O)O[C@]4(C(=O)O5)[C@@]12O (some centres undefined)	-	0	-	-	-	0
Cc1ccc(Cn2c3ccccc3c3cn[nH]c(=O)c32)cc1	0	0	?	0	0	0
Cc1ccc2cc(C(c3nnnn3C(C)(C)C)N3CCCC3)c(=O)[nH]c2c1C (centres undefined)	0	44.7µM	?	0	0	0
CCOC(=O)C1CCCN(c2ccc(NC(=O)c3snc4c(=O)[nH]cnc34)cc2)C1 (centres undefined)	0	0	0	16µM	0	0
O=C(NNc1ccccc1[N+](=O)[O-])Nc1ccc(Cl)c(Cl)c1	0	0	0	0	0	0
COc1ccc(-n2c(O)c(C=Nc3ccccc3)c3ccccc3c2=O)cc1	0	0	0	0	0	0
COC(=O)c1c(NC(=O)CN2CCC3(O)CCCCC3C2c2ccc(OC)cc2OC)sc(C)c1C (centres undefined)	0	20µM	0	0	0	0
COc1ccccc1NC(=O)C1=C(C)Nc2ncnn2C1c1ccc[nH]1 (centres undefined)	-	-	-	-	0	0
COc1ccc(N=Cc2sc(O)c3ccccc23)cc1	0	0	?	12.6µM	10µM	0
O=[N+]([O-])c1cccnc1-n1cnc2ccccc21	0	10µM	0	0	0	0
Cc1nn(C)cc1-c1csc(N)n1	0	0	0	0	0	0
COc1ccc(NC(=S)N2CCN(C(c3ccccc3)c3ccccc3)CC2)cc1OC	0	0	0	0	0	0
CN(C)c1ccc(/C=N\NC(=O)c2csnn2)cc1	0	40µM	0	?	0	0
COc1ccccc1-c1nc(NCc2cnc(C)cn2)c2ccccc2n1	0	50µM	?	-	0	0
COc1ccc2c(c1)O[C@@H](c1ccc3c(c1)OCO3)[C@H](OC(=O)N[C@H]1CCCc3ccccc31)C2=O	0	0	0	-	0	-

Screens as filed in PubChem BioAssay.
